{"source": "PubChem BioAssay AID1159580", "about": "(chemical genetic matrix, 2015)", "assay": "chemical genetic growth profiling, strain panel (AID 1159580);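 note: tested at 20 µM; growth read once vehicle control cultures reached saturation at 30 °C; 1 = growth at the plate median or of vehicle wells; lower values mean less growth of the strain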", "settings": "S. cerevisiae deletion strains, growth OD", "note": "“And” between values parts separate entries of the source, which are not always exact repeats. Identical values can stand only once. The whole screen tested about 5,500 compounds, of which about 2,000 (36%) were called active. Not shown: some 18% with an inconclusive outcome. The list shows a part of the results. Values without a mark were called inactive. Cut-off read from the data, not from the text of the source: active = normalized growth mostly below about 0.91 (no sharp cut-off); inconclusive = no clear call, values can overlap the other calls; inactive = mostly above about 0.92.", "data": [{"smiles": "COc1c2occc2cc2ccc(=O)oc12", "values": [{"measurement": "normalized growth", "setting": "locus YAL013W, strain DEP1, stronger effect = lower value", "result": 0.992}, {"measurement": "normalized growth", "setting": "locus YAL021C, strain ccr4, stronger effect = lower value", "result": 0.966}, {"measurement": "normalized growth", "setting": "locus YAL026C, strain drs2, stronger effect = lower value", "result": 0.954}, {"measurement": "normalized growth", "setting": "locus YAL030W, strain snc1, stronger effect = lower value", "result": 0.975}, {"measurement": "normalized growth", "setting": "locus YBL061C, strain skt5, stronger effect = lower value", "result": 0.973}, {"measurement": "normalized growth", "setting": "locus YBR009C, strain hhf1, stronger effect = lower value", "result": "0.878 (active)"}, {"measurement": "normalized growth", "setting": "locus YBR021W, strain FUR4, stronger effect = lower value", "result": 1.08}, {"measurement": "normalized growth", "setting": "locus YBR023C, strain chs3, stronger effect = lower value", "result": 0.926}, {"measurement": "normalized growth", "setting": "locus YBR171W, strain sec66, stronger effect = lower value", "result": 0.945}, {"measurement": "normalized growth", "setting": "locus YBR229C, strain ROT2, stronger effect = lower value", "result": 1.01}, {"measurement": "normalized growth", "setting": "locus YBR231C, strain swc5, stronger effect = lower value", "result": 1.03}, {"measurement": "normalized growth", "setting": "locus YBR279W, strain paf1, stronger effect = lower value", "result": 0.98}, {"measurement": "normalized growth", "setting": "locus YCL011C, strain gbp2, stronger effect = lower value", "result": "0.88 (active)"}, {"measurement": "normalized growth", "setting": "locus YCL016C, strain dcc1, stronger effect = lower value", "result": "0.888 (active)"}, {"measurement": "normalized growth", "setting": "locus YCL029C, strain bik1, stronger effect = lower value", "result": 0.976}, {"measurement": "normalized growth", "setting": "locus YCL061C, strain MRC1, stronger effect = lower value", "result": 0.931}, {"measurement": "normalized growth", "setting": "locus YCL069W, strain vba3, stronger effect = lower value", "result": 0.96}, {"measurement": "normalized growth", "setting": "locus YCR088W, strain abp1, stronger effect = lower value", "result": 0.998}, {"measurement": "normalized growth", "setting": "locus YDL005C, strain med2, stronger effect = lower value", "result": 0.987}, {"measurement": "normalized growth", "setting": "locus YDL035C, strain GPR1, stronger effect = lower value", "result": 0.956}, {"measurement": "normalized growth", "setting": "locus YDL040C, strain nat1, stronger effect = lower value", "result": 0.995}, {"measurement": "normalized growth", "setting": "locus YDL074C, strain BRE1, stronger effect = lower value", "result": 0.908}, {"measurement": "normalized growth", "setting": "locus YDL101C, strain DUN1, stronger effect = lower value", "result": 0.958}, {"measurement": "normalized growth", "setting": "locus YDL134C, strain PPH21, stronger effect = lower value", "result": 0.997}, {"measurement": "normalized growth", "setting": "locus YDL185W, strain tfp1, stronger effect = lower value", "result": 0.928}, {"measurement": "normalized growth", "setting": "locus YDL192W, strain arf1, stronger effect = lower value", "result": 0.969}, {"measurement": "normalized growth", "setting": "locus YDR001C, strain nth1, stronger effect = lower value", "result": 0.983}, {"measurement": "normalized growth", "setting": "locus YDR069C, strain doa4, stronger effect = lower value", "result": 0.964}, {"measurement": "normalized growth", "setting": "locus YDR101C, strain arx1, stronger effect = lower value", "result": 0.993}, {"measurement": "normalized growth", "setting": "locus YDR137W, strain rgp1, stronger effect = lower value", "result": 0.954}, {"measurement": "normalized growth", "setting": "locus YDR150W, strain NUM1, stronger effect = lower value", "result": 0.952}, {"measurement": "normalized growth", "setting": "locus YDR159W, strain sac3, stronger effect = lower value", "result": 1.02}, {"measurement": "normalized growth", "setting": "locus YDR162C, strain NBP2, stronger effect = lower value", "result": 0.931}, {"measurement": "normalized growth", "setting": "locus YDR195W, strain ref2", "result": "1.17 [resistant] (active)"}, {"measurement": "normalized growth", "setting": "locus YDR297W, strain sur2, stronger effect = lower value", "result": 0.978}, {"measurement": "normalized growth", "setting": "locus YDR318W, strain mcm21, stronger effect = lower value", "result": 0.953}, {"measurement": "normalized growth", "setting": "locus YDR334W, strain swr1, stronger effect = lower value", "result": 0.919}, {"measurement": "normalized growth", "setting": "locus YDR335W, strain msn5, stronger effect = lower value", "result": 0.982}, {"measurement": "normalized growth", "setting": "locus YDR388W, stronger effect = lower value", "result": 0.985}, {"measurement": "normalized growth", "setting": "locus YDR392W, strain spt3, stronger effect = lower value", "result": 0.852}, {"measurement": "normalized growth", "setting": "locus YDR502C, strain sam2, stronger effect = lower value", "result": 0.957}, {"measurement": "normalized growth", "setting": "locus YEL003W, strain gim4, stronger effect = lower value", "result": 0.988}, {"measurement": "normalized growth", "setting": "locus YEL037C, strain rad23, stronger effect = lower value", "result": 0.944}, {"measurement": "normalized growth", "setting": "locus YEL061C, strain CIN8 (second series), stronger effect = lower value", "result": 0.981}, {"measurement": "normalized growth", "setting": "locus YEL061C, strain CIN8, stronger effect = lower value", "result": 0.999}, {"measurement": "normalized growth", "setting": "locus YER015W, strain faa2, stronger effect = lower value", "result": 0.965}, {"measurement": "normalized growth", "setting": "locus YER016W, strain bim1, stronger effect = lower value", "result": 1}, {"measurement": "normalized growth", "setting": "locus YER110C, stronger effect = lower value", "result": 0.948}, {"measurement": "normalized growth", "setting": "locus YER111C, strain swi4, stronger effect = lower value", "result": 0.973}, {"measurement": "normalized growth", "setting": "locus YER155C, strain BEM2 (second series), stronger effect = lower value", "result": 0.866}, {"measurement": "normalized growth", "setting": "locus YER155C, strain BEM2, stronger effect = lower value", "result": 1.03}, {"measurement": "normalized growth", "setting": "locus YER167W, strain BCK2, stronger effect = lower value", "result": 0.982}, {"measurement": "normalized growth", "setting": "locus YFR010W, strain ubp6, stronger effect = lower value", "result": 0.94}, {"measurement": "normalized growth", "setting": "locus YGL078C, strain dbp3, stronger effect = lower value", "result": 0.99}, {"measurement": "normalized growth", "setting": "locus YGL086W, strain mad1, stronger effect = lower value", "result": 0.961}, {"measurement": "normalized growth", "setting": "locus YGL167C, strain pmr1, stronger effect = lower value", "result": 0.998}, {"measurement": "normalized growth", "setting": "locus YGL173C, strain kem1, stronger effect = lower value", "result": 0.973}, {"measurement": "normalized growth", "setting": "locus YGL227W, strain vid30, stronger effect = lower value", "result": 0.988}, {"measurement": "normalized growth", "setting": "locus YGL240W, strain doc1, stronger effect = lower value", "result": 0.99}, {"measurement": "normalized growth", "setting": "locus YGL248W, strain PDE1, stronger effect = lower value", "result": 0.999}, {"measurement": "normalized growth", "setting": "locus YGL253W, strain hxk2, stronger effect = lower value", "result": 0.942}, {"measurement": "normalized growth", "setting": "locus YGR078C, strain PAC10, stronger effect = lower value", "result": 0.922}, {"measurement": "normalized growth", "setting": "locus YGR135W, strain pre9, stronger effect = lower value", "result": 0.935}, {"measurement": "normalized growth", "setting": "locus YGR229C, strain SMI1, stronger effect = lower value", "result": 0.948}, {"measurement": "normalized growth", "setting": "locus YGR252W, strain gcn5, stronger effect = lower value", "result": 0.817}, {"measurement": "normalized growth", "setting": "locus YHR013C, strain ard1, stronger effect = lower value", "result": 0.935}, {"measurement": "normalized growth", "setting": "locus YHR027C, strain rpn1, stronger effect = lower value", "result": 0.956}, {"measurement": "normalized growth", "setting": "locus YHR030C, strain SLT2, stronger effect = lower value", "result": "0.995 and 1.02"}, {"measurement": "normalized growth", "setting": "locus YHR079C, strain IRE1 (second series), stronger effect = lower value", "result": 0.992}, {"measurement": "normalized growth", "setting": "locus YHR079C, strain IRE1, stronger effect = lower value", "result": 1.03}, {"measurement": "normalized growth", "setting": "locus YHR094C, strain hxt1, stronger effect = lower value", "result": 0.988}, {"measurement": "normalized growth", "setting": "locus YHR129C, strain ARP1, stronger effect = lower value", "result": 0.996}, {"measurement": "normalized growth", "setting": "locus YHR142W, strain chs7, stronger effect = lower value", "result": "0.856 (active)"}, {"measurement": "normalized growth", "setting": "locus YHR200W, strain rpn10, stronger effect = lower value", "result": 0.928}, {"measurement": "normalized growth", "setting": "locus YIL066C, strain RNR3, stronger effect = lower value", "result": 0.933}, {"measurement": "normalized growth", "setting": "locus YIL073C, strain SPO22, stronger effect = lower value", "result": 0.865}, {"measurement": "normalized growth", "setting": "locus YIL125W, strain kgd1, stronger effect = lower value", "result": 1}, {"measurement": "normalized growth", "setting": "locus YIR030C, strain dcg1, stronger effect = lower value", "result": 0.998}, {"measurement": "normalized growth", "setting": "locus YJL092W, strain hpr5, stronger effect = lower value", "result": "0.917 (active)"}, {"measurement": "normalized growth", "setting": "locus YJL095W, strain BCK1 (second series), stronger effect = lower value", "result": 0.982}, {"measurement": "normalized growth", "setting": "locus YJL095W, strain BCK1, stronger effect = lower value", "result": "0.911 and 1.02"}, {"measurement": "normalized growth", "setting": "locus YJL115W, strain asf1, stronger effect = lower value", "result": 0.943}, {"measurement": "normalized growth", "setting": "locus YJL129C, strain trk1, stronger effect = lower value", "result": 0.987}, {"measurement": "normalized growth", "setting": "locus YJL134W, strain LCB3, stronger effect = lower value", "result": 0.985}, {"measurement": "normalized growth", "setting": "locus YJL154C, strain vps35, stronger effect = lower value", "result": 0.984}, {"measurement": "normalized growth", "setting": "locus YJL164C, strain tpk1, stronger effect = lower value", "result": 0.945}, {"measurement": "normalized growth", "setting": "locus YJL166W, strain qcr8, stronger effect = lower value", "result": 0.943}, {"measurement": "normalized growth", "setting": "locus YJL168C, strain set2, stronger effect = lower value", "result": 0.985}, {"measurement": "normalized growth", "setting": "locus YJL187C, strain SWE1 (second series), stronger effect = lower value", "result": 0.974}, {"measurement": "normalized growth", "setting": "locus YJL187C, strain SWE1, stronger effect = lower value", "result": 0.976}, {"measurement": "normalized growth", "setting": "locus YJR043C, strain POL32, stronger effect = lower value", "result": 0.953}, {"measurement": "normalized growth", "setting": "locus YJR066W, strain TOR1, stronger effect = lower value", "result": 0.969}]}]}
